Hits are enriched below; roughly 11% of the tested compounds scored in any of these assays.
VACV Venus inh: qHTS for Stage-Specific Inhibitors of Vaccinia Orthopoxvirus: Venus Reporter Primary qHTS; Vaccinia virus Venus reporter expression, fluorescence; Potency, µM (highest dose often 36.5 µM), for the others: at the top dose activity change, negative = inhibition, actives largely listed as inhibitors; 0.46% of 330,000 active; AID 720580, 2013; calls by dose curve; tested in A549 cells; also: % is scaled to controls: 0 for no effect and ±100 for the full control effect; nearly all actives have a fitted effect of over 30% in size
Vaccinia mCherry: qHTS for Stage-Specific Inhibitors of Vaccinia Orthopoxvirus: mCherry Reporter Primary qHTS | Vaccinia virus mCherry reporter infection, fluorescence | Potency, µM (series often up to 36.5 µM), inactives show top-dose activity change, negative = inhibition, actives largely listed as inhibitors | 0.63% of 310,000 active | AID 720579, 2013; calls by dose curve; tested in A549 cells; also: % is scaled to controls: 0 for no effect and ±100 for the full control effect; nearly all actives have a fitted effect of over 35% in size
HCV inhibitor: qHTS Assay for Inhibitors of Hepatitis C Virus (HCV). Potency, µM (doses to about 41.8 µM), for inactives: top-dose activity change, negative = inhibition, most hits filed as inhibitors. 3.4% of 340,000 active. Huh7.5.1 HCVcc-Cre infection, luciferase reporter, 44 h; also: % is scaled to controls: 0 for no effect and ±100 for the full control effect
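Cells seeded at 1,000/well and cultured 4 h, then compounds added followed by HCVcc-Cre virus (~0.5 moi). After 44 h further culture, luciferase substrate was added, plates held 15 min at room temperature, and luminescence read for 15 sec.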
Pf growth 96h: Primary qHTS for delayed death inhibitors of the malarial parasite plastid, 96 hour incubation. 6.9% of 320,000 active. AID 504834, 2011. Potency, µM (series often up to 28.7 µM), for inactives: at the top dose activity change, negative = inhibition, actives largely listed as inhibitors. P. falciparum luciferase reporter growth, 96 h; also: % is scaled to controls: 0 for no effect and ±100 for the full control effect
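Parasite growth measured via integrated firefly luciferase reporter in P. falciparum. Infected erythrocytes at 2% hematocrit, 0.05% parasitemia final were treated 96 hours at 37 C under 5% CO2, and luminescence was read.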
Pf growth 48h: Primary qHTS for delayed death inhibitors of the malarial parasite plastid, 48 hour incubation. P. falciparum luciferase growth in erythrocytes, 48 h. Potency, µM (doses to about 28.7 µM), inactives show top-dose activity change, negative = inhibition, hits mostly inhibitors. 5.9% of 310,000 active. AID 504832, 2011; also: % is scaled to controls: 0 for no effect and ±100 for the full control effect
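Cell-based growth assay: transgenic P. falciparum expressing firefly luciferase, cultured in red cells within RPMI 1640 containing 0.5% w/v Albumax, 24 mM bicarbonate and gentamycin. A drop in luciferase activity indicates inhibition.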
NS1 function inh: qHTS Assay for Inhibitors of Influenza NS1 Protein Function; Potency, µM (top dose mostly 46.1 µM), without a hit: at the top dose activity, positive = more growth; 0.4% of 270,000 active; calls by dose curve; also: actives are rising curves; nearly all actives have a fitted effect of over 50% in size
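Growth recovery, yeast-based: influenza A NS1 expressed in S. cerevisiae causes slow growth, and suppressors are detected by OD600. The parent strain without NS1 is used as positive control.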
Active calls of the source: *; i = inactive; ? = inconclusive; . = no result given; [ ] = another dose, or the depositor's remark. Unless noted, calls follow the shape of the dose curve; as a rule, active = well fitted inhibition curve with a large enough effect; inconclusive = small, poorly fitted or top-dose-only effect, or another doubt; inactive = no such curve, though single readings can be large or run the other way. Potency is read from the fitted curve at half-maximal effect.

SMILES | VACV Venus inh | Vaccinia mCherry | HCV inhibitor | Pf growth 96h | Pf growth 48h | NS1 function inh
COc1cc(C(=O)N/C(=C\c2cn(C)c3ccccc23)C(=O)NCCCO)cc(OC)c1OC | . | . | 7% | ? | 19% | 0%
CCN1C(=O)/C(=C2\SC(N3CCOCC3)=NC2=O)c2ccccc21 | . | . | 12% | 44% | 10% | 3%
COc1ccc(Cn2ccc(=O)c(Cc3c(Cl)cccc3Cl)c2C)cc1 | -24% | . | -10% | ? | ? | 3%
O=C1Nc2ccccc2CCC1Sc1nnc(-c2ccc(Cl)cc2)s1 (stereo not drawn) | . | . | ? | ? | 13µM* | 6%
Cc1cc(C)cc(-n2nnnc2SCC(=O)Nc2cccc(NC(=O)c3ccco3)c2)c1 | -27% | ? | ? | . | -17% | -4%
N#Cc1ccc(COC(=O)CSc2nnc(N)s2)cc1 | -9% | -11% | 6% | 1% | 2% | -8%
O=C1[C@H]2[C@@H](c3ccc(Cl)cc3)N3C(=O)N(c4cccc(F)c4)C(=O)[C@@]3(Cc3ccc(Cl)cc3)[C@H]2C(=O)N1C1CCCCC1 | -19% | -8% | 26% | ? | ? | 20%
COC(=O)c1ccc(/C=C/c2c(-c3ccsc3)oc3ccc(N4CCOCC4)cc23)cc1 | -22% | -13% | 12% | 13µM* | ? | 22%
CCOc1ccc(Br)cc1CNc1ccc2c(c1)OCCO2 | -5% | -8% | 11µM* | -8% | -21% | -2%
Cn1ccc(C(=O)NCC2CCC3(CCN(Cc4ccc(F)cc4F)CC3)O2)n1 (stereo not drawn) | -11% | i | . | . | . | .
CN(c1ccccc1)S(=O)(=O)c1cccc(C(=O)NCCc2ccc(O)c(O)c2)c1 | -8% | -17% | ? | ? | 13µM* | 7%
CCc1cccc2c1NC(=O)C21N2CCCC2C(C(=O)c2ccc3ccccc3c2)C12C(=O)Nc1ccccc12 (stereo not drawn) | -15% | -16% | ? | ? | ? | 10%
Nc1c2c(nc3sc4c(c13)CCCCC4)CCCC2 | 10µM* | ? | 22µM* | 18% | ? | -47%
CCc1nn2c(NCCOC)cc(C)nc2c1-c1ccc(F)cc1 | -11% | i | -25% | 32% | ? | .
Cc1ccc(C(=O)Nc2ccc3ncccc3c2)cc1 | -17% | -11% | -23% | 10% | 18% | -6%
CC(C)Sc1nnc2n(CCc3ccccc3)c(=O)c3c4c(sc3n12)COC(C)(C)C4 | -3% | i | ? | . | . | .
O=C(Nc1ccc(-c2nc3ccccc3o2)c(O)c1)c1cc(-n2cnnc2)ccc1Cl | . | . | 11µM* | -16% | 9.3µM* | ?
CCc1cnc2c(c1SCC(=O)NCc1ccccc1)c(=O)n(C)c(=O)n2C | -2% | -11% | . | . | . | .
CCc1c(C)c(C#N)c2nc3ccccc3n2c1N(C)C | -25% | . | -2% | -20% | 2% | -24%
Cc1ccc(-c2cc(C(F)F)nc(NCc3cccnc3)n2)cc1 | ? | -18% | 6.3µM* | 17% | 13µM* | -97%
O=C(Nc1ccccc1)C1=C[C@@H](C2CC2)C[C@@H](OCc2ccc(CO)cc2)O1 | -13% | -8% | 0.56µM* | 7% | 4% | -12%
Cc1ccccc1Cn1c(=O)n(CCC(=O)NCc2ccc3c(c2)OCO3)c(=O)c2ccccc21 | -10% | -17% | 23% | 4.7µM* | . | 0%
CC(C)N1CCc2c(sc(NC(=O)c3ccc(S(=O)(=O)N4CCc5ccccc54)cc3)c2C(N)=O)C1 | -23% | -20% | 11µM* | 7.4µM* | 4.1µM* | 29%
